Source: PubChem BioAssay (several laboratories)
Rows were chosen to be rich in hits. Some 1.1% of all compounds tested hit in one or more screens of this group.
L929 necroptosis = inhibitors of zVAD-triggered necroptosis, primary screen, L929 cells; L929 zVAD necroptosis rescue, ATP luminescence, 24 h; with zVAD 60 µM; viability rescue, % at 10 µM; 0.38% of 220,000 active;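 active means activation, scaled between plate controls, above about 75%, limit read from the data; inactive means activation under that limit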;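 further: 0% = zVAD with DMSO and 100% = DMSO alone without zVAD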
TNF death inh = inhibitors of TNF-alpha triggered necroptosis, primary screen, cell-based, Jurkat FADD-/-, single concentration | 0.068% of 220,000 active | Jurkat FADD-/- TNF necroptosis rescue, ATP luminescence, 24 h; 0 = TNF only, 100 = no-TNF cells | activation (protection from cell death), % at 10 µM;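 active means activation, meaning protection from cell death, of at least 50% relative to plate controls; inactive means activation below 50%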;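 further: necroptosis triggered by 40 ng/mL TNF-alpha added together with compound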
Calb FLC = C. albicans growth inhibition with fluconazole, primary screen, CaCi-2 strain, Alamar Blue fluorescence; C. albicans CaCi-2 (fluconazole-resistant clinical isolate) + fluconazole, 48 h; growth inhibition, % (test concentration not listed); 0.57% of 300,000 active;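 active means growth inhibition above about 58% in most replicates, limit read from the data, passing the limit was not always enough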;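 further: all wells also contain fluconazole at 8 µg/ml as a sub-toxic cotreatment; 0% = median of DMSO wells and 100% = median of geldanamycin control wells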
HIF act = HIF pathway transcriptional activators, primary screen, cell-based, U2OS HRE-luciferase, luminescence; U2OS HRE-luciferase reporter; normalized: DMSO 0%, desferrioxamine 100%; activation, % at 7.5 µM (by protocol); 0.32% of 300,000 active; AID 1910, 2009;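 active means mean activation of at least 10% of the iron chelator positive control signal, with at least half of replicates also reaching 10%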
zVAD death conf = inhibitors of zVAD-triggered necroptosis in L929, confirmation, L929 cells, duplicate runs. shares compounds with L929 necroptosis. L929 zVAD-induced necroptosis rescue, ATP luminescence, 24 h. activation (protection from necroptosis), % at 10 µM. 16% of 760 active;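 active means mean protection from necroptosis of at least 50% over duplicate tests; inactive means mean protection below 50%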;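 further: 0% = cells with zVAD alone and 100% = vehicle cells without zVAD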
Starred values were filed as active, the others as inactive; ? = inconclusive; . = no result shown.

SMILES | L929 necroptosis | TNF death inh | Calb FLC | HIF act | zVAD death conf
Cc1ccc(Nc2nc(NCc3ccco3)c3ccccc3n2)cc1 | 0 | -6 | 92* | 0 | .
NC(=O)N/N=C\c1cc(Br)ccc1O | 1 | -2 | 4 | 0 | .
CCN(CC)CCCNC(=O)c1cc2c(=O)n(C)c3ccccc3c2n1C | 77* | 4 | 13 | 0 | 33
N/C(Cc1cccc2ccccc12)=N\OC(=O)c1ccccc1F | . | . | -14 | 0 | .
CNc1ncc(C(=O)c2ccccc2)s1 | 4 | 5 | -20 | 2 | .
CSc1ncccc1C(=O)NC(C)CCc1ccccc1 (centres undefined) | . | . | 7 | -3 | .
CCOc1ccc(NC(=O)c2sccc2-n2cccc2)cc1 | 1 | 0 | -1 | 0 | .
Cc1cc(C(=O)N/N=C/c2ccc[nH]2)no1 | 0 | 2 | 9 | 0 | .
COCCCNC(=O)c1c(N)n(-c2cccc(S(N)(=O)=O)c2)c2nc3ccccc3nc12 | -1 | -3 | 1 | 0 | .
CCc1ccc2c(c1)C(=O)C(=O)N2CC(=O)Nc1ccc(NC(=O)c2ccccn2)cc1 | 78* | -2 | 3 | 0 | 24
c1ccc(-n2cnc3cc(NCc4ccncc4)ccc32)cc1 | 83* | 1 | 3 | 0 | 58*
Cc1cccc(NC(=O)CC(=O)Nc2cccc(C)c2)c1 | . | . | -26 | -2 | .
O=C(CN1C(=O)C2C3C=CC(C3)C2C1=O)OCC(=O)c1ccc(Br)cc1 (centres undefined) | . | . | 2 | 0 | .
CC(NC(=O)c1ccc(Br)cc1Br)c1ccccc1 (centres undefined) | 1 | 1 | -23 | 0 | .
O=S(=O)(CC(CN1CCOCC1)N1CCOCC1)c1ccccc1 (centres undefined) | 0 | 1 | -20 | 0 | .
COc1nc(NC(=O)c2ccc(F)cc2)nc(OC)c1-c1ccccc1 | . | . | -1 | -2 | .
CC(C)CCNC(=O)C1CC(c2ccc(C(F)(F)F)cc2)=NO1 (centres undefined) | 0 | 4 | 6 | 2 | .
O=C(/C=C/c1cccs1)NCc1ccc2c(c1)OCO2 | . | . | . | 2 | .
CCOC(=O)/C=C1\Nc2ccccc2OC1=O | 94* | 10 | -2 | 0 | 3
COc1cc(-c2cc(=O)c3c(O)c(OC)c(OC)cc3o2)cc(OC)c1O | 77* | -16 | 10 | 0 | 10
CCN(CC)CCN(C(=O)c1cc2c(ccc3ccccc32)oc1=O)c1nc2cc3c(cc2s1)OCCO3 | . | . | 1 | -1 | .
O=C(/C=C/c1cccc(Cl)c1)c1ccc([N+](=O)[O-])o1 | . | . | 88* | -2 | .
COc1ccccc1C1CCN(Cc2cccc3ccccc23)CC1 | . | . | 0 | 0 | .
CCOc1ccccc1NC(=O)C(C)N1C(=O)c2ccccc2S1(=O)=O (centres undefined) | . | . | 0 | 0 | .
Cc1ccc(-n2ncc3c2CCCC3NC(=O)CCc2cnccn2)cc1C (centres undefined) | . | . | -3 | 0 | .
SMILES | L929 necroptosis | TNF death inh | Calb FLC | HIF act | zVAD death conf
NC(=O)c1ccc(-n2nnnc2SCc2ccccc2)cc1 | 1 | 0 | -2 | 0 | .
CNC(=O)c1cc(Nc2nnc(-c3ccc(O)cc3)c3ccccc23)ccc1OC | 80* | -2 | 17 | 0 | 2
COC(=O)C1C(=O)C(C(=O)c2ccc([N+](=O)[O-])cc2)C(=O)CC1(C)C (centres undefined) | . | . | 5 | -8 | .
CN(C)CCCNC(=O)c1ccc(-c2nc(-c3ccc(Cl)cc3)cs2)cc1 | 0 | -16 | 100* | -7 | .
Cc1cc(C)c2c(N)c(C(=O)N/N=C/c3cccnc3)sc2n1 | 79* | -10 | 4 | 4 | 36
Cc1ccccc1C(=O)NC(=S)Nc1ccc2[nH]c(=O)[nH]c2c1 | 76* | 0 | 0 | 0 | 3
C/C(=N\OCc1nc2ccccc2c(=O)n1/N=C/c1cc(C)cc([N+](=O)[O-])c1O)c1ccccc1 | 2 | -1 | -4 | 9.6* | .
CCCNC(=O)c1c(N)n(-c2cccc(OC)c2)c2nc3ccccc3nc12 | 77* | -5 | ? | -1 | 12
O=S(=O)(CC(CN1CCCCC1)N1CCCCC1)c1ccc2ccccc2c1 (centres undefined) | 76* | -5 | -4 | 0 | 2
Nc1nnnn1/N=C/C(Br)=C/c1ccccc1 | 116* | -17 | 56 | -4 | 102*
Cn1c(C(=O)NCCCN2CCc3ccccc3C2)cc2c(=O)n(C)c3ccccc3c21 | 19 | 1 | -6 | 0 | .
CCOc1ccc(NC(=O)C2CCCN(c3nc(C)cc(C)n3)C2)cc1 (centres undefined) | . | . | 2 | 0 | .
COc1cc(NC(=O)c2cnc(N)s2)cc(C(=O)Nc2cccc(C(F)(F)F)c2)c1 | 79* | 6 | -5 | -1 | 74*
Cc1cc(C(=O)N/N=C/c2cccnc2)n[nH]1 | 84* | 39 | 4 | 1 | 6
O=C(COc1ccccc1)Nc1ccc2[nH]c(=O)[nH]c2c1 | 76* | -2 | 8 | 0 | 2
CC1CCCCC1NC(=O)C1CCC(CNS(=O)(=O)c2ccccc2)CC1 (centres undefined) | . | . | 8 | -4 | .
CCCCN(C)CCCNC(=O)/C=C1\Sc2ccccc2NC1=O | 75* | 5 | -4 | 0 | 24
CCCC(=O)NC(c1ccc(OC)c(OC)c1)c1cc(Cl)c2cccnc2c1O (centres undefined) | 37 | -10 | 13 | 0 | .
CCOC(=O)C1CCN(C(=O)CCS(=O)(=O)c2ccc3c(c2)n(C)c(=O)c(=O)n3C)CC1 | . | . | 0 | 0 | .
Cc1ccnc(NC(=O)Nc2ccc3c(c2)OCO3)c1 | 85* | 1 | 2 | 0 | 2
Cc1cc(C(=O)N/N=C/c2ccc(-c3ccccc3Cl)o2)n[nH]1 | 84* | 30 | 13 | 2 | 38
O=C(Nc1ccc2c(c1)OCO2)c1noc2c1CCCCC2 | 80* | 2 | -40 | 1 | 7
Cc1ccccc1NC(=O)CSc1ccc(-c2ccccn2)nn1 | . | . | -2 | 0 | .
O=C(c1[nH]ncc1-c1ccccc1)C1CO1 (centres undefined) | 1 | -1 | 2 | 1 | .
O=C(COC(=O)c1ccc(O)cc1)Nc1ccc(OC(F)F)cc1 | 77* | 2 | 2 | 0 | 36
SMILES | L929 necroptosis | TNF death inh | Calb FLC | HIF act | zVAD death conf
Cc1cc(C(=O)N/N=C/c2ccc[nH]2)n[nH]1 | 89* | 16 | ? | 0 | 27
Cc1ccc(NC2=NC(c3ccc(O)cc3)n3c(nc(C)cc3=O)N2)cc1 (centres undefined) | 0 | -1 | -3 | 0 | .
O=c1cc(N2CCN(c3ccccc3)CC2)[nH]c(=O)n1C1CCCCC1 | 81* | 21 | -9 | -1 | 26
O=C(Nc1cccc2nsnc12)c1cccs1 | 0 | -5 | 11 | 5 | .
Cc1ccccc1/C=C/c1cc[n+](C)cc1 | 3 | 0 | -6 | 0 | .
Oc1ccc(/C=N/N(c2ccccc2)c2ccccc2)cc1O | . | . | 37 | 0 | .
Cc1ccc(O)c(N=Cc2sc3ccccc3c2Cl)c1 | 0 | 1 | 2 | 1 | .
Cc1[nH]c2ccccc2c1/C=C/c1cc[n+](C)cc1 | 0 | -2 | 104* | 1 | .
CCOC(=O)c1ccccc1OCc1cc(/C=N/NC(=O)c2cccnc2)ccc1OC | 0 | -15 | 1 | 0 | .
